This note sets out measurements from PubChem BioAssay (NCI).

The nature of assay [1]: NCI Yeast Anticancer Drug Screen. Data for the rad50 strain (AID 155).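 Note: 0% = growth of vehicle-only cultures of the same strain.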 Particulars: S. cerevisiae rad50 strain growth inhibition; at 50.0 µM; active compounds read high. The method in brief: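 Vehicle-treated cultures provide the reference for the growth inhibition reported for compound-exposed, repair-deficient yeast.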
A short description of assay [2]: NCI Yeast Anticancer Drug Screen. Data for the mec2-1 strain (AID 157). The settings on record: S. cerevisiae mec2-1 strain, at 50.0 µM, active compounds read high. The method in brief: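 Yeast mec2-1 mutant treated with compound. Readout: growth inhibition vs vehicle controls.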
Assay [3] is described as follows: NCI Yeast Anticancer Drug Screen. Data for the sgs1 mgt1 strain (AID 161).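 Note: 0% = growth of cultures given vehicle only.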 Particulars: S. cerevisiae sgs1 mgt1 strain, at 50.0 µM, active compounds read high. The method in brief:
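Genetically altered yeast, compound exposure, growth inhibition relative to vehicle.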

Assay [4] in a line: NCI Yeast Anticancer Drug Screen. Data for the cln2 rad14 strain (AID 165).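 Note: 0% = growth equal to vehicle treated cultures.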 The settings on record: S. cerevisiae cln2 rad14 strain, at 50.0 µM, active compounds read high. The gist of the method:
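cln2 rad14 yeast strain; compound exposure; growth inhibition read vs vehicle controls.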

Assay [5] is described as follows: NCI Yeast Anticancer Drug Screen. Data for the bub3 strain (AID 167). The settings on record: S. cerevisiae bub3 mutant strain, at 50.0 µM, active compounds read high. The method in brief: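 Mutant yeast screening strain plus compound; vehicle-treated cultures serve as the 0% inhibition reference.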
A short description of assay [6]: NCI Yeast Anticancer Drug Screen. Data for the mlh1 rad18 strain (AID 175). Particulars: S. cerevisiae mlh1 rad18 strain growth inhibition; at 50.0 µM; active compounds read high. The method in brief:
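Yeast w/ defined DNA-repair lesions; compound exposure; growth vs vehicle controls → % inhibition.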

This is part of a sample that, as a whole, favours compounds with a hit. Of some 79,000 tested, about 15% had one in any assay. A number with no mark means an inactive call. Calls of active or inactive are those of the source. Cut-off read from the data, not from the text of the source: active = growth inhibition above about 70%; inactive = the rest.

Consider `COC(=O)C1(c2ccccc2)Cc2ccccc2-c2ccccc21` (stereo not given), for which the growth inhibition is -24.1% in assay [1]; -9.5% in assay [2]; -10.2% in assay [3]; -16.3% in assay [4]; 26.1% in assay [5]; -17% in assay [6].

On to `C[N+](C)(C)/N=C/c1ccc(O)c(O)c1`, for which the growth inhibition in assay [1] was -48.2%; in assay [2] it was -23.8%; in assay [3], -15.3%; in assay [4] it was -16%; in assay [5] it was -14.9%; in assay [6] it was -13.8%.

`N#C/C(=C/NC(=S)Nc1ccccc1)C(N)=O`: the growth inhibition in assay [1] is -31.6%; in assay [2] it was -30.8%; in assay [3], -26.8%; in assay [4] it was -20%; in assay [5] it was -15.7%; in assay [6] it was -16.5%.

With `CC(=O)Oc1ccc(CC(C)C(C)Cc2ccc(OC(C)=O)c(OC(C)=O)c2)cc1OC(C)=O` (stereo not given), the growth inhibition in assay [1] was 51%; in assay [2], 23%; in assay [3], 50%; in assay [4], 7.4%; in assay [5], 0.5%; in assay [6], 26.5%.

For `COC(=O)C(C(=O)C(=O)Nc1nc2ccc([N+](=O)[O-])cc2s1)c1nc2ccc(Cl)cc2[nH]c1=O` (stereo not given), the growth inhibition in assay [1] is 10.3%; in assay [2] it was 17.5%; in assay [3], 21.4%; in assay [4] it was 26.8%; in assay [5] it was 15%; in assay [6] it was -3.1%.

Turning to `O=C(C1SCCCS1)N(O)c1ccccc1OCc1ccccc1`, the growth inhibition in assay [1] was -3.85%; in assay [2], -37.6%; in assay [3], -22.8%; in assay [4], -14.5%; in assay [5] it was 0.95%; in assay [6] it was -19.8%.

Regarding `O=C1Nc2cc(Cl)ccc2N=CC1NC(=O)C(c1ccccc1)c1ccccc1Cl` (stereo not given), the growth inhibition in assay [1] is -33.1%; in assay [2], -11.6%; in assay [3], -6.15%; in assay [4] it was -15.9%; in assay [5], -6.8%; in assay [6], -17.8%.

For the compound `CNC(=O)Sc1ccc([N+](C)(C)C)cc1`, the growth inhibition is 9.8% in assay [1]; 0.1% in assay [2]; 19.8% in assay [3]; -7.5% in assay [4]; 18.8% in assay [5]; 30.3% in assay [6].

In the case of `COC(=O)C1C=CN(N(C)C)C2=C1C(=O)c1c(O)cccc1C2=O` (stereo not given), the growth inhibition in assay [1] is 86% (active); in assay [2], 93% (active); in assay [3] it was 89.2% (active); in assay [4], 88.1% (active); in assay [5], 89.5% (active); in assay [6], 90.2% (active).

Take `O=C1C(Cl)=C(NC(CO)(CO)CO)C(=O)c2ccccc21`: the growth inhibition in assay [1] is 4.7%; in assay [2], 16.6%; in assay [3] it was -6.05%; in assay [4], 1.6%; in assay [5], 8.45%; in assay [6], 8.15%.

Regarding `CCn1c2ccccc2c2c(-c3ccccc3)cc3c(c21)C(=O)N(c1ccccc1)C3=O`, the growth inhibition in assay [1] is -0.3%; in assay [2], -8.95%; in assay [3], 3.45%; in assay [4], -54%; in assay [5], -7.9%; in assay [6] it was -9.9%.

With `C(/C=N/NC1=NCCCCN1)=N\NC1=NCCCCN1`, the growth inhibition in assay [1] was -6.7%; in assay [2] it was -13%; in assay [3], -9.05%; in assay [4] it was 4.5%; in assay [5] it was -13.6%; in assay [6], -11.2%.

In the case of `CSC1=C(CCC(C)CCCC(C)CCCC(C)CCCC(C)CCCC(C)CCCC(C)C)C(=O)c2sccc2C1=O` (stereo not given), the growth inhibition in assay [1] was 15.7%; in assay [2], 13.6%; in assay [3] it was -1.45%; in assay [4], -17.9%; in assay [5] it was 11.5%; in assay [6] it was -5.95%.

For the compound `CCOC(=O)NN(C(=O)OCC)c1c(C)cc(C)c(N(NC(=O)OCC)C(=O)OCC)c1C`, the growth inhibition in assay [1] is 1.7%; in assay [2] it was 7.25%; in assay [3] it was 12.4%; in assay [4] it was 23.9%; in assay [5], 16.4%; in assay [6] it was 22.6%.

On to `Cc1ncc(CSCC(=O)O)c(N)n1`, for which the growth inhibition in assay [1] is 3.5%; in assay [2], -16.1%; in assay [3] it was -5.05%; in assay [4], -9.05%; in assay [5] it was -8.7%; in assay [6], -8.55%.

Consider `CC/C(=C\c1ccccc1O)c1ccncc1`, for which the growth inhibition in assay [1] is 2.2%; in assay [2] it was -8.5%; in assay [3], 2.5%; in assay [4] it was 1.85%; in assay [5], 23.1%; in assay [6], -0.65%.

On to `CC(=O)NCCc1ccc(OC(C)=O)c(OC(C)=O)c1`, for which the growth inhibition was 0.15% in assay [1]; -10.6% in assay [2]; 26.2% in assay [3]; 6.45% in assay [4]; 23.4% in assay [5]; 16.1% in assay [6].

Take `CSc1nc(SC)c(Nc2cccc(C)c2)c(SC)n1`: the growth inhibition is -8.65% in assay [1]; 7.7% in assay [2]; 4.2% in assay [3]; -38% in assay [4]; 21.8% in assay [5]; -0.3% in assay [6].

As to `O=C(C[N+](=O)[O-])OCc1ccccc1`, the growth inhibition in assay [1] was 14.8%; in assay [2], 22.8%; in assay [3] it was 6.4%; in assay [4], -18.1%; in assay [5], -0.4%; in assay [6], 4.65%.

Regarding `O=c1[nH]c(-c2cccc(F)c2)nc2ccccc12`, the growth inhibition in assay [1] was 16.9%; in assay [2], -10.9%; in assay [3], 3.1%; in assay [4], 19.2%; in assay [5], -7.4%; in assay [6] it was 10.2%.
